SMILES strings stand for the structures. Inconclusive results are not listed. A structure can be active in one record and inactive in another. Calls of active or inactive are those of the source. Calls follow the shape of the dose curve; as a rule, active = well fitted curve in the direction sought with a large enough effect; inconclusive = small, poorly fitted or top-dose-only effect, or another doubt; inactive = no such curve, though single readings can be large; an effect the other way counts as inactive or inconclusive.

A short description of one assay: qHTS for Inhibitors of Plasmodium falciparum (HB3) proliferation (AID 504318). Also: nearly all actives have a fitted effect of over 60% in size. Also: potency is read from the fitted curve at half-maximal effect.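 As to activity change, negative = inhibition: 0% = DMSO vehicle and -100% = artemisinin control.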 The following applies: P. falciparum HB3 in erythrocytes, SYBR Green DNA, 72 h; series mostly up to 7.21 µM; activity change, negative = inhibition: at the top concentration. In short, it runs like this:
(§1)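 Erythrocytes infected with P. falciparum line (0.3% parasitemia, 2.5% hematocrit final) incubated with compounds 72 h at 37 °C, 5% CO2; SYBR Green lysis buffer added, fluorescence read next day. Normalized to 0.29 uM artemisinin and DMSO.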
`COC(=O)C12CC3(CCC4C5C(C(OCc6ccccc6)C41)C52)OCCO3` (stereo unspecified): the “activity change, negative = inhibition” value is 6.66% (inactive).

For `COc1ccc2c(c1)O[C@@H](c1cccc(C(F)(F)F)c1)[C@H](OC(=O)Nc1ccc(OC(F)F)cc1)C2=O`, the “activity change, negative = inhibition” value is -9.84% (inactive).

As for `COC(=O)C1=C(C)C(=O)[C@]2(O)c3ccccc3N(C)[C@]12C`, the “activity change, negative = inhibition” value was -7.34% (inactive).

Consider `CCC12C=C(C=Cc3ccccc3)C(CC)(C1)C(c1ccccc1)CC2=O` (stereo unspecified), for which the “activity change, negative = inhibition” value was -8.78% (inactive).

For `COC(=O)[C@@H]1[C@@H](c2ccccc2)NC(=O)N(Cc2ccccc2)[C@@H]1C`, the “activity change, negative = inhibition” value was 7.33% (inactive).

For the compound `COC(=O)N1C(c2ccccc2)=Cc2ccccc2C1CC(C)=O` (stereo unspecified), the “activity change, negative = inhibition” value is 3.07% (inactive).

With `CCCCS(=O)(=O)N1CCc2nc(-c3ccccc3)c3c(c2C1)CO[C@@H](C)C3`, the “activity change, negative = inhibition” value was -5.39% (inactive).

Take `FC(F)(F)c1ccc(-c2nc(-c3ccccc3)oc2Nc2ccc3ccccc3c2)cc1`: the “activity change, negative = inhibition” value was -13.1% (inactive).

Take `COC[C@@H](O)[C@H]1OCc2ccccc2[C@H]1C=Cc1ccccc1`: the “activity change, negative = inhibition” value is -8.67% (inactive).

With `O=C(C=Cc1ccccc1)N1CCC[C@H]1CO`, the “activity change, negative = inhibition” value is 11.8% (inactive).

Regarding `CCN(CC)CC(O)CN1CCCCc2nc(C)c(C)cc21` (stereo unspecified), the “activity change, negative = inhibition” value is 5.05% (inactive).

On to `CC1(C)O[C@H]2O[C@H]([C@H](O)CON=C3[C@H]4CCn5c(=O)n(-c6ccccc6)c(=O)n5[C@@H]4[C@H](O)[C@@H]4O[C@H]34)[C@H](O)[C@@H]2O1`, for which the “activity change, negative = inhibition” value is -1.17% (inactive).

Turning to `CCCCC1=CC2=CC(=O)C(C)(OC(=O)c3cnc4ccccc4n3)C(=O)C2=CO1` (stereo unspecified), the “activity change, negative = inhibition” value is -0.766% (inactive).

For the compound `CC(CCN1CCc2nc(-c3ccccc3)c(-c3ccccc3)cc2C1)=NOC[C@@H](O)COCc1ccco1`, the “activity change, negative = inhibition” value is -9.37% (inactive).

Take `CCC(=O)C[C@@H](NC(=O)OC)c1ccc(F)cc1`: the “activity change, negative = inhibition” value is -1.19% (inactive).

With `CCCCCCCc1cc2ccccc2c2c(C(=O)OC)c(C(=O)OC)c(C(=O)OC)n12`, the “activity change, negative = inhibition” value was -1.54% (inactive).

Regarding `Cc1ccc2[nH]c3nc(CCCn4ccnc4-c4ccccc4)nnc3c2c1`, the “activity change, negative = inhibition” value was -9.19% (inactive).

As to `CCCCC[C@]12Cc3cc(OC)c(OC)cc3[C@H](O1)c1c(cc(C)n(-c3ccccc3)c1=O)O2`, the Potency was 2.94 µM (active) and inactive.

`COC(=O)[C@H](COC(C)(C)C)NC(=O)O[C@@H]1C(=O)c2ccc(OC)cc2O[C@H]1c1cccc(C(F)(F)F)c1`: the “activity change, negative = inhibition” value is -11.9% (inactive).

Consider `COCCN1C(=O)CC[C@@]23C1=NC(C(=O)OC)=C(C(=O)OC)[C@@H]2N(CC=C(C)C)c1ccccc13`, for which the “activity change, negative = inhibition” value is -15.5% (inactive).

Turning to `C#CC[C@@]1(C(=O)OC)C=C[C@@H](C)[C@H](c2ccccc2Br)N1C(=O)C(F)(F)F`, the “activity change, negative = inhibition” value was 2.5% (inactive).

Take `COC(=O)C1(C(=O)OC)C[C@@H]2CON=C2[C@@H]1c1ccccc1`: the “activity change, negative = inhibition” value was -6.23% (inactive).

The nature of the next assay: qHTS for Inhibitors of Plasmodium falciparum (CP250) proliferation (AID 504320).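 Also: plate controls were DMSO vehicle for no effect and 0.29 µM artemisinin control for full effect.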 As to conditions: P. falciparum CP250 in erythrocytes, SYBR Green DNA, 72 h; series mostly up to 6.7 µM; activity change, negative = inhibition: at the top concentration. In short, it runs like this:
as §1
For orientation: In qHTS, concentration-response curves come from the screen itself.
`COC(=O)C12CC3(CCC4C5C(C(OCc6ccccc6)C41)C52)OCCO3` (stereo unspecified): the “activity change, negative = inhibition” value is 3.59% (inactive).

Regarding `COc1ccc2c(c1)O[C@@H](c1cccc(C(F)(F)F)c1)[C@H](OC(=O)Nc1ccc(OC(F)F)cc1)C2=O`, the “activity change, negative = inhibition” value is -2.07% (inactive).

As for `COC(=O)C1=C(C)C(=O)[C@]2(O)c3ccccc3N(C)[C@]12C`, the “activity change, negative = inhibition” value is -2.41% (inactive).

In the case of `CCC12C=C(C=Cc3ccccc3)C(CC)(C1)C(c1ccccc1)CC2=O` (stereo unspecified), the “activity change, negative = inhibition” value is 1.01% (inactive).

On to `COC(=O)[C@@H]1[C@@H](c2ccccc2)NC(=O)N(Cc2ccccc2)[C@@H]1C`, for which the “activity change, negative = inhibition” value was -4.43% (inactive).

In the case of `CC(C)=CCCC(C)=CCON=C1C[C@@H](O)[C@@H](O)[C@@H]2[C@H]3C(=O)N(Cc4ccc5c(c4)OCO5)C(=O)[C@@H]3CC[C@H]12`, the “activity change, negative = inhibition” value is 4.57% (inactive).

As to `COC(=O)N1C(c2ccccc2)=Cc2ccccc2C1CC(C)=O` (stereo unspecified), the Potency entry is “inactive”.

With `CCCCS(=O)(=O)N1CCc2nc(-c3ccccc3)c3c(c2C1)CO[C@@H](C)C3`, the Potency result is “inactive”.

As to `FC(F)(F)c1ccc(-c2nc(-c3ccccc3)oc2Nc2ccc3ccccc3c2)cc1`, the “activity change, negative = inhibition” value was 4.18% (inactive).

For the compound `COC[C@@H](O)[C@H]1OCc2ccccc2[C@H]1C=Cc1ccccc1`, the “activity change, negative = inhibition” value was 6.55% (inactive).

As to `C=CC[C@@]1(c2ccc(OC)cc2)Oc2ccccc2C2=NCCN=C21`, the “activity change, negative = inhibition” value was -0.422% (inactive).

As to `O=C(C=Cc1ccccc1)N1CCC[C@H]1CO`, the “activity change, negative = inhibition” value was -1.22% (inactive).

With `CCN(CC)CC(O)CN1CCCCc2nc(C)c(C)cc21` (stereo unspecified), the “activity change, negative = inhibition” value was -3.38% (inactive).

In the case of `CC1(C)O[C@H]2O[C@H]([C@H](O)CON=C3[C@H]4CCn5c(=O)n(-c6ccccc6)c(=O)n5[C@@H]4[C@H](O)[C@@H]4O[C@H]34)[C@H](O)[C@@H]2O1`, the “activity change, negative = inhibition” value was -5.01% (inactive).

As for `CCCCC1=CC2=CC(=O)C(C)(OC(=O)c3cnc4ccccc4n3)C(=O)C2=CO1` (stereo unspecified), the “activity change, negative = inhibition” value is 7.58% (inactive).

Regarding `COC(=O)CC=C[C@@H](C)[C@@H](C=NOC[C@@H](O)COCc1ccco1)NS(=O)(=O)c1ccc(C)cc1`, the “activity change, negative = inhibition” value was -14.2% (inactive).

`COc1ccc2c(c1)C(=O)[C@@H](OC(=O)NCCc1ccc(OC)c(OC)c1)[C@H](c1ccc(OC)c(Br)c1)O2`: the “activity change, negative = inhibition” value is -1.29% (inactive).

With `CC(CCN1CCc2nc(-c3ccccc3)c(-c3ccccc3)cc2C1)=NOC[C@@H](O)COCc1ccco1`, the “activity change, negative = inhibition” value was 0.66% (inactive).

Take `CC=CC(=O)C[C@H]1CC[C@@H](C)[C@@H](CCO)O1`: the “activity change, negative = inhibition” value was -0.485% (inactive).

Regarding `C=C(C(C)=O)C(O)c1ccccc1` (stereo unspecified), the “activity change, negative = inhibition” value was 6.19% (inactive).

Turning to `COC(=O)CCC(=O)OC1(C)C(=O)C=C2C=C(C3CC3)N(c3ccc(CO)cc3)C=C2C1=O` (stereo unspecified), the Potency entry was “inactive”.

`CCC(=O)C[C@@H](NC(=O)OC)c1ccc(F)cc1`: the “activity change, negative = inhibition” value was 2.79% (inactive).

As for `C[C@H]1Cc2c(COc3ccccc3)nc3c(c2CO1)CN(C(=O)C1CC1)CC3`, the Potency entry is “inactive”.

For `C=CCC(Nc1ccc(OC)cc1)(C(=O)OCC)c1ccccc1` (stereo unspecified), the “activity change, negative = inhibition” value was 5.91% (inactive).

For the compound `CCCCCCCc1cc2ccccc2c2c(C(=O)OC)c(C(=O)OC)c(C(=O)OC)n12`, the “activity change, negative = inhibition” value is -20% (inactive).

Turning to `Cc1ccc2[nH]c3nc(CCCn4ccnc4-c4ccccc4)nnc3c2c1`, the “activity change, negative = inhibition” value was -4.76% (inactive).

Turning to `CCCCC[C@]12Cc3cc(OC)c(OC)cc3[C@H](O1)c1c(cc(C)n(-c3ccccc3)c1=O)O2`, the Potency entry was “inactive”.

For `CC(CCC(=O)OC[C@H]1O[C@H](C#Cc2ccccc2)C=C[C@H]1Oc1ccc(C)cc1)=NO[C@H](C)c1cn([C@H](CO)Cc2ccccc2)nn1`, the “activity change, negative = inhibition” value is -8.07% (inactive).

Take `COC(=O)C1=C(C(=O)OC)[C@@H]2N(C)c3ccccc3[C@@]23CCC(=O)N(CCCOC(C)C)C3=N1`: the “activity change, negative = inhibition” value was 9.74% (inactive).

On to `COC(=O)[C@H](COC(C)(C)C)NC(=O)O[C@@H]1C(=O)c2ccc(OC)cc2O[C@H]1c1cccc(C(F)(F)F)c1`, for which the “activity change, negative = inhibition” value is 0.731% (inactive).

In the case of `COC1=C[C@H](C(=O)NC2CCN(Cc3ccccc3)CC2)[C@@]2(C)Cc3ccccc3[C@@H]2CC1=O`, the “activity change, negative = inhibition” value is 1.85% (inactive).

In the case of `COCCN1C(=O)CC[C@@]23C1=NC(C(=O)OC)=C(C(=O)OC)[C@@H]2N(CC=C(C)C)c1ccccc13`, the “activity change, negative = inhibition” value was -2.19% (inactive).

`C#CC[C@@]1(C(=O)OC)C=C[C@@H](C)[C@H](c2ccccc2Br)N1C(=O)C(F)(F)F`: the “activity change, negative = inhibition” value is -0.278% (inactive).

For `COC(=O)C1(C(=O)OC)C[C@@H]2CON=C2[C@@H]1c1ccccc1`, the “activity change, negative = inhibition” value is -1.8% (inactive).

With `C[C@H](NC(=O)N1CCc2nc(-c3ccccc3)c3c(c2C1)CO[C@@H](C)C3)c1ccccc1`, the “activity change, negative = inhibition” value was 2.68% (inactive).

With `CC(C)CON=C1C[C@@H](O)[C@@H](O)[C@@H]2[C@H]3C(=O)N(Cc4ccc5c(c4)OCO5)C(=O)[C@@H]3CC[C@@H]12`, the “activity change, negative = inhibition” value was 7.54% (inactive).

Take `COc1ccc2c(c1)CO[C@H]([C@H](O)CO)[C@H]2C=Cc1ccccc1`: the “activity change, negative = inhibition” value was 8.3% (inactive).

Consider `COC(=O)C1=C(C(=O)OC)[C@@H]2N(CC=C(C)C)c3ccccc3[C@@]23CCC(=O)N(CCc2ccccn2)C3=N1`, for which the “activity change, negative = inhibition” value was 6.56% (inactive).

Consider `CC(CCN1CCCc2nc(C)c(C)cc21)=NOC[C@@H](O)[C@H]1O[C@@H]2OC(C)(C)O[C@H]2[C@@H]1O`, for which the “activity change, negative = inhibition” value is -8.98% (inactive).
